The full list was thinned out, with the strongest signals kept by preference.
Legend:
Experiment in all cases: glycan array binding signal (z-score within array); higher = stronger binding
Conditions in all cases: glycan notation: IUPAC condensed, linker removed
[1] = target: Fuc(a1-2)Gal(b1-3)GalNAc(b1-3)Gal(b1-4)Glc
In short: (§1)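 The binding signal is a Z-score computed within each array and averaged over linkers. Arrays of the same protein sequence at different concentrations or buffers were also averaged together. Data originate from 3228 arrays in the Consortium for Functional Glycomics database, kept only where the protein sequence was available.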

[2] = target: Fuc(a1-2)Gal(b1-3)[Fuc(a1-4)]GlcNAc(b1-2)Man(a1-3)[Fuc(a1-2)Gal(b1-3)[Fuc(a1-4)]GlcNAc(b1-2)Man(a1-3)]Man(b1-4)GlcNAc(b1-4)GlcNAc
In short: as §1

[3] = target: Fuc(a1-2)Gal(b1-3)[Fuc(a1-4)]GlcNAc(b1-3)[Gal(b1-4)GlcNAc(b1-6)]Gal(b1-4)Glc
In short: as §1

[4] = target: Fuc(a1-2)Gal(b1-4)GlcNAc
In short: as §1

[5] = target: Fuc(a1-2)Gal(b1-4)GlcNAc6S
In short: as §1

[6] = target: Fuc(a1-2)Gal(b1-4)[Fuc(a1-3)]GlcNAc
In short: as §1

[7] = target: Fuc(a1-2)GlcNAc
In short: as §1

[8] = target: Fuc(a1-2)[Gal(a1-3)]Gal(b1-3)GalNAc
In short: as §1

[9] = target: Fuc(a1-2)[Gal(a1-3)]Gal(b1-4)Glc
In short: as §1

[10] = target: Fuc(a1-2)[Gal(a1-3)]Gal(b1-4)GlcNAc(b1-6)GalNAc
In short: as §1

[11] = target: Fuc(a1-2)[GalNAc(a1-3)]Gal
In short: as §1

[12] = target: Fuc(a1-2)[GalNAc(a1-3)]Gal(b1-4)GlcNAc(b1-3)GalNAc
In short: as §1

[13] = target: Fuc(a1-3)[Gal(b1-4)]GlcNAc(b1-3)Gal(b1-4)[Fuc(a1-3)]GlcNAc(b1-3)Gal(b1-4)[Fuc(a1-3)]GlcNAc
In short: as §1

[14] = target: Fuc(a1-3)[Gal3S(b1-4)]Glc6S
In short: as §1

[15] = target: Gal(b1-3)GalNAc(b1-3)Gal
In short: as §1

[16] = target: Gal(b1-3)GalNAc(b1-3)Gal(a1-4)Gal(b1-4)Glc
In short: as §1

[17] = target: Gal(b1-3)[Fuc(a1-4)]GlcNAc(b1-3)Gal(b1-4)GlcNAc
In short: as §1

[18] = target: Gal(b1-3)[Neu5Ac(a2-6)]GalNAc
In short: as §1

[19] = target: Gal(b1-4)Gal
In short: as §1

[20] = target: Gal(b1-4)GlcNAc(b1-3)Gal(b1-4)GlcNAc(b1-3)Gal(b1-4)GlcNAc(b1-2)Man(a1-3)[Gal(b1-4)GlcNAc(b1-3)Gal(b1-4)GlcNAc(b1-3)Gal(b1-4)GlcNAc(b1-2)Man(a1-6)]Man(b1-4)GlcNAc(b1-4)GlcNAc
In short: as §1

[21] = target: Gal(b1-4)GlcNAc(b1-3)Gal(b1-4)GlcNAc(b1-3)Gal(b1-4)GlcNAc(b1-3)Gal(b1-4)GlcNAc(b1-2)Man(a1-3)[Gal(b1-4)GlcNAc(b1-3)Gal(b1-4)GlcNAc(b1-3)Gal(b1-4)GlcNAc(b1-3)Gal(b1-4)GlcNAc(b1-2)Man(a1-6)]Man(b1-4)GlcNAc(b1-4)GlcNAc
In short: as §1

[22] = target: Gal(b1-4)GlcNAc(b1-3)Gal(b1-4)GlcNAc(b1-3)GalNAc
In short: as §1

[23] = target: Gal(b1-4)GlcNAc(b1-3)Gal(b1-4)GlcNAc(b1-3)[Gal(b1-4)GlcNAc(b1-3)Gal(b1-4)GlcNAc(b1-6)]GalNAc
In short: as §1

[24] = target: Gal3S(b1-3)GalNAc
In short: as §1

[25] = target: Gal3S(b1-4)[Fuc(a1-3)]GlcNAc6S
In short: as §1

[26] = target: Gal3S6S(b1-4)GlcNAc
In short: as §1

[27] = target: Gal6S(b1-4)Glc
In short: as §1

[28] = target: Gal6S(b1-4)GlcNAc
In short: as §1

[29] = target: GalNAc(b1-4)GlcNAc(b1-2)Man(a1-3)[GalNAc(b1-4)GlcNAc(b1-2)Man(a1-6)]Man(b1-4)GlcNAc(b1-4)GlcNAc
In short: as §1

B1: LTL (Lotus tetragonolobus), P19664 (protein)
chain: VSFNYTEFKDDGSLILQGDAKIWTDGRLAMPTDPLVNNPKTTRSAGRALYATPVPIWDSATGNVASFVTSFNFLFVIRELKYTPTDGLVFFLAPVGTEIPSGSTGGFLGIFDGSNGFNQFVAVEFDSYHNIWDPKSLRSSHVGIDVNSIMSLKAVNWNRVSGSLEKATIIYDSQTNILSVVMTSQNGQITTIYGTIDLKTVLPEKVSVGFSATTGNPEREKHDIYSWSFTSTLKEPEEQA
glycan array binding signal (z-score) [1]: 0.013
glycan array binding signal (z-score) [2]: 0.157
glycan array binding signal (z-score) [3]: -0.265
glycan array binding signal (z-score) [4]: 0.463
glycan array binding signal (z-score) [5]: -0.057
glycan array binding signal (z-score) [6]: 4.58
glycan array binding signal (z-score) [7]: 2.03
glycan array binding signal (z-score) [8]: 0.102
glycan array binding signal (z-score) [9]: -0.211
glycan array binding signal (z-score) [10]: -0.201
glycan array binding signal (z-score) [11]: -0.25
glycan array binding signal (z-score) [12]: -0.219
glycan array binding signal (z-score) [13]: 8.86
glycan array binding signal (z-score) [14]: 0.757
glycan array binding signal (z-score) [15]: -0.295
glycan array binding signal (z-score) [16]: 0.007
glycan array binding signal (z-score) [17]: -0.389
glycan array binding signal (z-score) [18]: -0.277
glycan array binding signal (z-score) [19]: -0.131
glycan array binding signal (z-score) [20]: 3.1
glycan array binding signal (z-score) [21]: 0.014
glycan array binding signal (z-score) [22]: 2.04
glycan array binding signal (z-score) [23]: 2.93
glycan array binding signal (z-score) [24]: -0.003
glycan array binding signal (z-score) [25]: -0.287
glycan array binding signal (z-score) [26]: 0.068
glycan array binding signal (z-score) [27]: -0.131
glycan array binding signal (z-score) [28]: -0.022
glycan array binding signal (z-score) [29]: 1.48

Reference: the supplement of paper PMC8728848
